# This is a sample that favours compounds with a hit; in the whole collection about 8.8% have one here.
# IL-1B inflam inh: inhibitors of inflammasome signaling (IL-1 beta secretion); activity change, % at 57.5 µM; THP-1 LPS/ATP IL-1B secretion, AlphaLISA, 16 h; active compounds read low; 4.7% of 360,000 active; AID 743279; in the data active = activity change below about -50%; inconclusive = mostly about -30% to -49%
#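 Secreted IL-1B measured by AlphaLISA bead assay after 16 h compound exposure of THP-1 cells; compounds (final up to 57.5 uM) added 1 h before LPS (250 ng/mL) and ATP (1.25 mM) stimulation; lower signal means less secretion.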
# KB-V1 cytotox: kills drug-selected multidrug resistant KB-V1 cells; KB-V1 MDR cells viability, CellTiter-Glo, 72 h; Potency, µM (top dose mostly 46.1 µM), most hits filed as cytotoxic; 3.4% of 400,000 active; note: nearly all actives have a fitted effect of over 60% in size
#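 KB-V1 cells (P-gp-expressing MDR subline of KB-3-1) in phenol-red-free DMEM with 10% FBS were exposed to library compounds over a concentration series for 72 h at 37 degrees C. Viability read by CellTiter-Glo luminescence; concentration-effect curves fitted after normalization.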
# HT1080 IDH1KD tx: HT-1080 IDH1 knockdown cell toxicity (counter line); HT-1080 IDH1 knockdown viability, ATP luminescence, 48 h; Potency, µM (doses to about 46.1 µM), usual class: cytotoxic; 2% of 360,000 active; AID 686971
#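 Viability of IDH1-knockdown HT-1080 fibrosarcoma cells was assessed by CellTiter-Glo after 48 h at 37 °C with titrated compound; concentration-effect curves were classified by fit quality and response size.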
# HT1080NT lethal: kills 2HG-producing HT-1080-NT fibrosarcoma cells | HT-1080-NT fibrosarcoma viability, CellTiter-Glo ATP luminescence, 48 h | Potency, µM (series often up to 46.1 µM), hits mostly cytotoxic | 1.6% of 360,000 active | AID 686970;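 note: NT is the 2HG producing partner of a matched IDH1 knockdown line; nearly all actives have a fitted effect of over 55% in size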
#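 Luminescent CellTiter-Glo readout after 48 hours of compound exposure at 37 degrees C defined viability of HT-1080-NT cells. Activity was normalized to DMSO wells and cell-free media wells; concentration-response curves were fitted and assigned curve classes.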
# KB-3-1 tox: kills parental KB-3-1 adenocarcinoma cells. KB-3-1 viability, CellTiter-Glo ATP luminescence, 72 h. Potency, µM (titrated, usually from 46.1 µM), most hits filed as cytotoxic. 1.4% of 400,000 active. AID 1347075; note: nearly all actives have a fitted effect of over 60% in size
#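 Cytotoxicity in the drug-sensitive parental line KB-3-1 was scored as loss of CellTiter-Glo luminescence following 72 h incubation with compound. Values come from curve fitting of normalized concentration-response data.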
# Hits are given with their value; i = inactive; ? = inconclusive; nt = no result shown; ! = not confirmed by another sample; [ ] = another dose, or the depositor's remark. Unless noted, calls come from the whole dose curve; as a rule, active = well fitted curve in the direction sought with a large enough effect; inconclusive = small, poorly fitted or top-dose-only effect, or another doubt; inactive = no such curve, though single readings can be large; an effect the other way counts as inactive or inconclusive.
SMILES,IL-1B inflam inh,KB-V1 cytotox,HT1080 IDH1KD tx,HT1080NT lethal,KB-3-1 tox
NS(=O)(=O)c1ccc(CCNCc2cc(Cl)ccc2OCc2ccccc2)cc1,-100,i,?,?,i
Cc1cccc(Cn2c(O)c(N=NC(=S)Nc3ccccc3F)c3ccccc32)c1,i,?,i,i,?
OC(CNCC(c1ccc(Cl)cc1Cl)c1c[nH]c2ccccc12)c1ccccc1 (configuration not stated),-103,23µM,7.3µM,21µM,i
C#CC1(O)CCC2C3CCC4=C(CCC(=O)C4)C3CCC21C (configuration not stated),i,1.5µM,i,i,?
Cc1ccc(S(=O)(=O)c2nc(S(C)(=O)=O)sc2N2CCC(C)CC2)cc1,-84,i,?,i,i
CCCCCC(=O)N1C[C@@H](n2cc(C3CC3)nn2)[C@H](O)C[C@@H]1c1ccc(Cl)cc1,i,i,i,i,i
O=C(Nc1cccc([N+](=O)[O-])c1)c1ccc2ccccc2c1O,-63.3,4.11µM,?,?,?
CCc1ccccc1Oc1ccc(S(=O)(=O)N2CCN(C)CC2)cn1,i,i,i,i,i
CC(=O)N1CCc2cc(Br)cc(S(=O)(=O)CCC(=O)N3CCN(c4ccccc4)CC3)c21,nt,i,nt,nt,i
COc1cc(-c2c(-c3cc(OC)c(OC)c(OC)c3)noc2C)ccc1F,i,0.411µM,0.326µM,0.13µM,0.326µM!
c1ccc(C2Nc3ccccc3Oc3ccccc32)cc1 (configuration not stated),i,i,i,i,i
Cc1ccc(NCc2nc3ccccc3n2C)cc1,i,i,i,i,i
O=C1C(Nc2ccccc2)=C(N2CCCCC2)C(=O)c2ccccc21,i,i,?,?,?
O=c1oc2ccccc2nc1/C=C(O)/C=C/c1ccc(F)cc1,i,i,i,i,i
Cc1occc1C(=O)Nc1ccc(OCc2ccccc2)cc1,i,16µM,?,?,i
COc1cccc(NC(=O)c2ccc(-c3ccc([N+](=O)[O-])cc3)o2)c1,?,i,i,i,i
COc1ccc(-n2nnnc2/C=C/Nc2cc(C(F)(F)F)ccc2OC)cc1,i,i,i,i,i
CCCN(CC(=O)Nc1ccccc1C)C(=O)COc1c(Cl)cccc1Cl,i,5.8µM,i,i,i
CCn1c2ccccc2c2n[nH]c(=S)nc21,i,6.5µM,i,i,?
CCOC(=O)/C(=C/c1c(C)n(C)c2ccc([N+](=O)[O-])cc12)C(C)=O,-104.5,?,?,16.4µM,23.1µM
COc1ccc(C(=O)C2CCN(C(=O)c3ccc(C)cc3)CC2)cc1,i,?,i,i,i
CSc1ccc(CCNC(=O)C2CCCN(S(=O)(=O)N(C)c3ccc(F)cc3)C2)cc1 (configuration not stated),nt,?,nt,nt,i
CC(C)(C)OC(=O)[C@H](Cc1ccccc1)NC(=O)c1nc[nH]c1C(=O)N[C@@H](Cc1ccccc1)C(=O)OC(C)(C)C,i,?,?,i,16.4µM
COC(=O)c1sc(NC(=O)CCCn2nc([N+](=O)[O-])cc2C)c(C(=O)OC)c1C,i,0.92µM,i,i,i
Cc1ccc(-c2noc(CCCC(=O)Nc3cccnc3)n2)cc1,i,?,23.1µM,i,i
SMILES,IL-1B inflam inh,KB-V1 cytotox,HT1080 IDH1KD tx,HT1080NT lethal,KB-3-1 tox
CCc1nc2ccc(C(=O)Nc3cc(-c4ccccc4)ccc3OC)cn2c1N(C)C(=O)c1cccc(OC)c1,-76,?,i,i,i
O=C(O)c1ccc2nc(-c3cc4cc(Cl)ccc4oc3=O)[nH]c2c1,nt,i,nt,nt,i
O=C1N[C@@H](Cc2cn(S(=O)(=O)c3ccc([N+](=O)[O-])cc3)c3ccccc23)C(=O)N[C@H]1Cc1ccccc1,i,i,i,i,i
Cc1ccc(S(=O)(=O)N2CCN(Cc3ccccc3)CC2)c(C)c1NS(C)(=O)=O,nt,i,nt,nt,i
Cc1ccc(C(=O)N/C(=C\c2ccc([N+](=O)[O-])cc2)C(=O)NCCc2ccccc2)cc1,i,i,11µM,?,i
COc1ccc(C(=O)N2C=Cc3ccccc3C2C#N)cc1 (configuration not stated),i,i,i,i,i
Cc1[nH]c2ccccc2c1CCN(Cc1cccnc1)C(=S)Nc1cccc(F)c1,-70.2,i,i,i,i
COc1ccc(CCNC(=O)c2[nH]c(C)c(C(C)=O)c2C)cc1OC,i,i,i,i,i
Cc1ccc(S(=O)(=O)C2(C(=O)N3CCN(c4cc(C)ccc4C)CC3)CC2)cc1,i,i,i,i,i
COc1ccc(N(CC(=O)N2CCN(c3ccc(F)cc3)CC2)S(=O)(=O)c2c(C)nn(C)c2C)cc1,nt,i,nt,nt,i
CCc1ccc(NS(=O)(=O)c2c(C(=O)N3CCCCCC3)c(C)n(C)c2C)cc1,i,i,i,i,i
CCCCCN(C(=O)CCC(=O)OCC(=O)c1ccc(C(C)CC)cc1)c1c(N)n(CCCC)c(=O)[nH]c1=O (configuration not stated),-68,i,i,?,i
O=C(C1CCCN(S(=O)(=O)c2ccccc2)C1)N1CCN(c2ccccc2)CC1 (configuration not stated),i,?,i,i,i
CC(C)(Oc1ccc(Cl)cc1)C(=O)N/N=C/c1cn[nH]c1-c1ccccc1,i,i,?,i,i
CN(C(=O)c1ccc(NC(=O)Cc2ccc(NC(=O)C3CCN(C(=O)C4CCC4)CC3)cc2)cc1)C1CC1,?,i,i,i,i
COc1cc2c(cc1NC(=S)Nc1cccc(C)c1)oc1ccccc12,i,i,?,10µM,i
CCC(C(=O)NC1CCCC1)N(C(=O)Cn1nnc(-c2ccc(C)o2)n1)C(C)(C)C (configuration not stated),i,1.2µM,i,i,i
O=C(NCc1cccnc1)c1cc(C2CCCCN2C(=O)CCCc2ccccc2)on1 (configuration not stated),i,i,i,i,i
O=C(Nc1ccc([N+](=O)[O-])cc1)N1CCCCCC1,i,?,i,i,i
CC(=O)N1CCN(C2=Nc3cccc4cccc2c34)CC1,-66,i,i[9.24 µM],i,i
CCN(CC)CCCOc1ccc(Cl)c(Cl)c1,-73,i,i,i,i
CCN(CC(=O)NCc1cccs1)C(=O)c1cccc(S(=O)(=O)N2CC(C)OC(C)C2)c1 (configuration not stated),i,?,i,i[9.24 µM],i
C=C(C)CSc1nnc2[nH]c(=O)cc(N)n12,i,18µM,i,i,16µM
CC(C)(C)c1csc(NC(=O)CCc2ccccc2)n1,-54,i,i,i,i
Cc1ccc(-c2csc(N3CCN(c4cc5c(cc4Cl)nc(-c4ccncc4)n5CCN4CCCCC4)CC3)n2)cc1,-59,i,i,?,i
CC12COC3(C(=O)Nc4ccc(F)cc4)CC1CCC32C (configuration not stated),i,i,i,i,i
Cc1ccc2nc(-c3ccc(F)cc3)nc(SCC(=O)NCC3CCCO3)c2c1 (configuration not stated),i,i,i,i,?
CCOC(=O)C1=C(COC(=O)/C=C/c2ccc(OC)c(OC)c2)NC(=O)NC1C (configuration not stated),i,i,i,i,i
O=C(NCCCCCCNC(=O)c1ccc(Br)s1)c1ccc(Br)s1,i,3.3µM,?,?,?
[O-][N+](=NC1C=Cc2ccccc21)C1C=Cc2ccccc21 (configuration not stated),nt,i,nt,nt,?

# Bioassay records deposited in PubChem BioAssay by National Center for Advancing Translational Sciences (NCATS).
